The source of these data is paper PMC4336329 (PLoS ONE, 2015).

The structures appear in SMILES notation. Among all 310,000 compounds or so, about 14,000 (4.5%) showed an effect of 50% or more. The effect is printed as a negative number. The sample holds strong results, similar compounds and a random draw of the others, so the mix is not that of the screen.
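Further: peak tail current of the secondary pulse compared with the same well before compound.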

In the assay the target is human ether-à-go-go-related gene (hERG) potassium channel (human, UniProt Q12809). Description: primary screen, population patch clamp on CHO cells stably expressing hERG; higher = less effect of the substance.
human ether-à-go-go-related gene (hERG) potassium channel, sequence (Q12809 whole entry, looked up): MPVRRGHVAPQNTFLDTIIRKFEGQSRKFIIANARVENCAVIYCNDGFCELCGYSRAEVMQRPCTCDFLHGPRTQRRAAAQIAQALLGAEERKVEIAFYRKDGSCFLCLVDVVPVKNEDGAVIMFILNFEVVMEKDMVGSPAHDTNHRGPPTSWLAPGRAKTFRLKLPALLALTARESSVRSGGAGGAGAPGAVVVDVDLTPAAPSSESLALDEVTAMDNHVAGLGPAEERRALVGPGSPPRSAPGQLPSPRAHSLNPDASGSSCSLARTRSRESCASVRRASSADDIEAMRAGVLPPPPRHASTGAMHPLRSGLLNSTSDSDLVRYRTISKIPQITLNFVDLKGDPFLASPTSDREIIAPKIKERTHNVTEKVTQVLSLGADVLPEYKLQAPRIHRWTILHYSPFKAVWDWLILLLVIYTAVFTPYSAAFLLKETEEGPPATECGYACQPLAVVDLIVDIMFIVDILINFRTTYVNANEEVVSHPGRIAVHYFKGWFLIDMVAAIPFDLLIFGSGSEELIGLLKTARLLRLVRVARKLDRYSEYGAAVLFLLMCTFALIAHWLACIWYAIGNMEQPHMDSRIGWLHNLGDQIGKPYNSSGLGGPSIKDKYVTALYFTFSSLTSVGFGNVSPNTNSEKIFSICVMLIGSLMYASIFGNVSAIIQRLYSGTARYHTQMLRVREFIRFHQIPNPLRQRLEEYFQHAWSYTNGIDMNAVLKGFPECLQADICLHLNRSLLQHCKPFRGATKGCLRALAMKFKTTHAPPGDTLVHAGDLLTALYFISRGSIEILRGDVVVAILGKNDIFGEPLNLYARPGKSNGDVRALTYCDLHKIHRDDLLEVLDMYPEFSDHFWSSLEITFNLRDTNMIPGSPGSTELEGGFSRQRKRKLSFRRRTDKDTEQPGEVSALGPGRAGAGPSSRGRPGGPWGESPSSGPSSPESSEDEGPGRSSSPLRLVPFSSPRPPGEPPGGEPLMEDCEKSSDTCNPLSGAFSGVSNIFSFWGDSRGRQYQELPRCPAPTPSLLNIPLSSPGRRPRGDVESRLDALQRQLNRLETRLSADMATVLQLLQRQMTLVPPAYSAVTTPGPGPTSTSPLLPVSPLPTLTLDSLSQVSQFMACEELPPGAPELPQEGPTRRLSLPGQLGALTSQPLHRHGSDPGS
Consider `COc1ccc(S(=O)(=O)N(C)CC(=O)N2CCC(C)CC2)cc1Cl`, for which the “hERG current change (%, negative = inhibition) at 10uM” value turned out to be -0.646%. For the compound `COc1ccc(/C=N/NC(=O)CN2CCCC2)cc1`, the “hERG current change (%, negative = inhibition) at 10uM” value is -14.8%. On to `Oc1ccc(N2CCN(c3nc(-c4cccs4)nc4ccccc34)CC2)cc1`, for which the “hERG current change (%, negative = inhibition) at 10uM” value was 16.5%. On to `C=CCNC(=O)/C(=C\c1ccc(OC)cc1)NC(=O)c1ccc([N+](=O)[O-])cc1`, for which the “hERG current change (%, negative = inhibition) at 10uM” value is reported as -77.1%.

Consider `COc1ccc(CN(C2CCCC2)S(=O)(=O)c2ccc(-n3cnnn3)cc2)cc1`, for which the “hERG current change (%, negative = inhibition) at 10uM” value is -43.8%. For `CCC(=O)Nc1cc(C(F)(F)F)ccc1N1CCOCC1`, the “hERG current change (%, negative = inhibition) at 10uM” value was 1.09%. As for `Cc1ccc(C(=O)N/C(=C/c2ccco2)C(=O)NCCc2c[nH]c3ccccc23)cc1`, the “hERG current change (%, negative = inhibition) at 10uM” value came to -46%.

For `Cc1ccccc1NC(=O)C(C)O/N=C/c1cccc([N+](=O)[O-])c1` (stereo not drawn), the “hERG current change (%, negative = inhibition) at 10uM” value was -38.7%.

For `Cc1ccc2[nH]c3c(c2c1)CCNC3=O`, the “hERG current change (%, negative = inhibition) at 10uM” value turned out to be 4.86%.

As for `Cc1sc2ncnc(OCC(=O)N3CCN(S(=O)(=O)c4ccccc4)CC3)c2c1C`, the “hERG current change (%, negative = inhibition) at 10uM” value is recorded as -2.31%.

Take `CN(Cc1cnn(C)c1)C(=O)C1CCC(=O)N(Cc2cccc(F)c2)C1` (stereo not drawn): the “hERG current change (%, negative = inhibition) at 10uM” value is -49.8%. `O=C(NCc1cccnc1)c1ccc(COc2ccccc2Cl)cc1`: the “hERG current change (%, negative = inhibition) at 10uM” value is listed as 4.47%. The same measure for `CC1(C)Cc2c(cnn2-c2ccccc2)C(NC(=O)CCCn2cncn2)C1` (stereo not drawn): -1.88%. Regarding `O=C(c1ccco1)N1CCN(c2ccc([N+](=O)[O-])cn2)CC1`, the “hERG current change (%, negative = inhibition) at 10uM” value is -57.7%. The same measure for `CCN(CC)S(=O)(=O)c1ccc(C)c(NC(=O)CN2CCN(Cc3ccccc3)CC2)c1.Cl`: -69.1%; for `Cc1cccc2c1-c1sc(C(=O)Nc3ccccc3N3CCN(C)CC3)cc1CO2`: -13.4%; for `Cn1cnnc1-c1cccc(NS(=O)(=O)c2ccc(N3CCCC3=O)cc2)c1`: 9.92%.

`CC1CCCN(CCCNC(=O)CN2C(=O)COc3ccccc32)C1` (stereo not drawn): the “hERG current change (%, negative = inhibition) at 10uM” value was determined as -4.59%. The same measure for `CCCN1CCCC(C(=O)c2cc(C)c(OC)c(C)c2)C1` (stereo not drawn): -3.65%; for `N#C/C(=C(\O)Cc1ccccc1)c1nc2ccccc2[nH]1`: 15.6%. As for `C/C(=N/NC(=O)CNC(=O)c1cccs1)c1ccco1`, the “hERG current change (%, negative = inhibition) at 10uM” value is 11.7%. Turning to `O=c1[nH][nH]c(C(F)(F)F)c1C=NCc1ccc(Cl)cc1`, the “hERG current change (%, negative = inhibition) at 10uM” value is recorded as -1.88%. The same measure for `CN(C)c1nc(Oc2ccc(=O)n(-c3ccccc3)n2)nc(N2CCOCC2)n1`: 9.19%. Take `CC(NS(=O)(=O)c1ccc(F)cc1)C(=O)Nc1ccc2c(c1)OCCO2` (stereo not drawn): the “hERG current change (%, negative = inhibition) at 10uM” value is recorded as 13.2%. The same measure for `C=CCn1c(=O)c2ccccc2n2c(SCC(=O)NC)nnc12`: -1.24%; for `COc1ccc2nc(NC(=O)C(NS(=O)(=O)c3cccc4nsnc34)C(C)C)sc2c1` (stereo not drawn): 10.4%. For `CCCCn1c(CN2CCN(C(=O)c3ccco3)CC2)nc2c1c(=O)n(C)c(=O)n2C`, the “hERG current change (%, negative = inhibition) at 10uM” value was determined as -34.1%. `Cc1ccccc1NC(=O)Cn1nnc2sc3c(c2c1=O)CC(C)(C)OC3`: the “hERG current change (%, negative = inhibition) at 10uM” value is -35.2%.

In the case of `CCCCNC(=O)C(C#N)c1nc2ccccc2nc1N1CCN(c2ccccc2F)CC1` (stereo not drawn), the “hERG current change (%, negative = inhibition) at 10uM” value came out at 4.79%. For `O=C1C(NS(=O)(=O)c2ccc(Cl)cc2)=C(N2CCCCC2)C(=O)c2ccccc21`, the “hERG current change (%, negative = inhibition) at 10uM” value is listed as -13.3%.

In the case of `COc1ccc(C(O)(CCN2CCCCC2)C2CCCCC2)cc1.Cl` (stereo not drawn), the “hERG current change (%, negative = inhibition) at 10uM” value is -27.4%. The same measure for `Cc1ccc(S(=O)(=O)N(C)C)cc1NC(=O)CN1CCN(Cc2ccccc2)CC1.Cl`: -24.8%; for `CCn1cc(CN2CCC(n3nccc3NC(=O)Cc3ccccc3)CC2)cn1`: 7.27%. For `Cc1ccc(C(C)C)c(OCCCN2C(=O)NC(C)(C)C2=O)c1`, the “hERG current change (%, negative = inhibition) at 10uM” value is listed as -14.3%.

`COc1ccc(/C=C/c2cc(C(F)(F)F)on2)cc1`: the “hERG current change (%, negative = inhibition) at 10uM” value is on record as 16.4%. The same measure for `Cc1c(C(=O)N2CCN(c3ccccc3F)CC2)sc2ncn(CC(=O)N3CCOCC3)c(=O)c12`: -3.64%; for `Cc1ccc(C(=O)OCC(=O)Nc2ccc(F)c(Cl)c2)o1`: 17%; for `O=C(COc1ccc(F)c(Cl)c1)N1CCN(c2ccccn2)CC1`: -55.3%. With `CC1(C)O[C@@H]2[C@H](O1)[C@@H](COS(=O)(=O)[O-])O[C@H]2n1cnc2c(N)ncnc21.[K+]`, the “hERG current change (%, negative = inhibition) at 10uM” value was found to be 15.7%. For `CC(=Nc1ccccc1)c1sc2ccccc2c1O`, the “hERG current change (%, negative = inhibition) at 10uM” value is -10.8%. On to `COc1ccc(COC(=O)C2CCN(S(=O)(=O)c3ccc(Cl)cc3)CC2)cc1`, for which the “hERG current change (%, negative = inhibition) at 10uM” value is on record as 30%. As for `CC(=O)c1cccc(NC(=O)CN(C)Cc2ccc(OC(F)F)cc2)c1`, the “hERG current change (%, negative = inhibition) at 10uM” value is listed as -55%.
